# Results filed as inconclusive are left out. Where a call stands in place of a potency, no number is given. Active and inactive are the calls of the source. Unless noted, the call rests on the fitted dose curve; in most records, active means well fitted curve in the direction sought with a large enough effect in the repeat runs; inconclusive means weak or mixed curves; inactive means no such curve, though single readings can be large; an effect the other way counts as inactive or inconclusive.
# Legend:
# [1] = qHTS assay to test for compound auto fluorescence at 535 nm (green) in HEK293 cells (AID 720680)
# [2] = qHTS assay to test for compound auto fluorescence at 460 nm (blue) in HEK293 cell free culture (AID 720681)
# Outline: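 Test compounds were pinned into cell-free culture medium (DMEM with 10% FBS) and fluorescence was read directly at Ex/Em 405/460 nm. Signals were expressed as fluorescence equivalents of triamterene, with DMSO vehicle as control.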
# [3] = qHTS assay to test for compound auto fluorescence at 535 nm (green) in HEK293 cell free culture (AID 720682)
# Outline: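 DMEM + 10% FBS, cell-free; cpd or DMSO pinned in; Ex485/Em535 read; output as fluorescein-equivalent signal.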
# [4] = qHTS assay to test for compound auto fluorescence at 590 nm (red) in HEK293 cell free culture (AID 720683)
# Outline: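 Tox21 10K library compounds were pinned into cell-free DMEM with 10% FBS and fluorescence was read at excitation 540 nm. Activity is expressed as Rose Bengal sodium equivalency.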
# [5] = qHTS assay to test for compound auto fluorescence at 590 nm (red) in HepG2 cell free culture (AID 720684)
# Outline: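 Measured in medium alone (MEM containing 10% FBS) following pintool addition of compound; emission at 590 nm with 540 nm excitation, referenced to Rose Bengal sodium.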
# [6] = qHTS assay to test for compound auto fluorescence at 460 nm (blue) in HepG2 cell free culture (AID 720685)
# Outline: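 Compound (23 nL) or DMSO pinned into cell-free MEM with 10% FBS; blue fluorescence read at 405/460 nm excitation/emission, expressed as auto-fluorescence equivalency to triamterene.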
# [7] = qHTS assay to test for compound auto fluorescence at 535 nm (green) in HepG2 cell free culture (AID 720686)
# [8] = qHTS assay to test for compound auto fluorescence at 460 nm (blue) in HepG2 cells (AID 720687)
# Outline: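 Cells (2,000/well in MEM with 10% FBS) attached overnight at 37 C, then were exposed to compound or DMSO for 1 hr at 37 C, 5% CO2. Fluorescence read at Ex/Em 405/460 nm, expressed as triamterene-equivalent signal.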
# [9] = molecular target: Glucocorticoid receptor (Homo sapiens) (UniProt P04150); experiment: qHTS assay to identify small molecule agonists of the glucocorticoid receptor (GR) signaling pathway (AID 720691; active means well fitted activation curve with a large enough effect in the signal ratio in the repeat runs, not every such curve was filed as active; the % refers to the signal ratio); settings: GR-bla HeLa, beta-lactamase reporter ratio, 18 h; activation: at 62.4 µM (top of the series)
# Outline: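 Agonist mode in a HeLa line carrying a GRE-controlled beta-lactamase reporter. Compounds act for 18 h at 37 C before a 2 h room-temperature FRET substrate step and fluorescence reading.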
# [10] = molecular target: Glucocorticoid receptor (Homo sapiens) (UniProt P04150); experiment: qHTS assay to identify small molecule antagonists of the glucocorticoid receptor (GR) signaling pathway (AID 720692; active means well fitted inhibition curve with a large enough effect in the signal ratio in the repeat runs, not every such curve was filed as active; the % refers to the signal ratio)
# Outline: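 Cells plated, rested 4 h at 37 C/5% CO2; compounds in DMSO pin-transferred; dexamethasone added to 5 nM final; 18 h at 37 C; B/G FRET substrate added, 2 h room temperature; fluorescence measured.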
# [11] = qHTS assay to identify small molecule antagonists of the glucocorticoid receptor (GR) signaling pathway - cell viability counter screen (AID 720693); further: nearly all actives have a fitted effect of over 55% in size
# [12] = qHTS assay for identifying genotoxic compounds that show differential cytotoxicity against isogenic chicken DT40 cell lines with known DNA damage response pathways - wild type cell line (AID 743012); further: nearly all actives have a fitted effect of over 60% in size; further: potency means the concentration at half of the fitted maximal effect
# Outline: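 Cells (DT40 wild type, 300/well) are treated with DMSO-dissolved compounds after a ~0.5 h pre-incubation and kept 40 h at 37 C/5% CO2. Viability is then measured by CellTiter-Glo luminescence following 30 min at room temperature.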
# [13] = qHTS assay for identifying genotoxic compounds that show differential cytotoxicity against isogenic chicken DT40 cell lines with known DNA damage response pathways - Rev3 mutant cell line (AID 743014); further: nearly all actives have a fitted effect of over 55% in size; further: potency means the concentration at half of the fitted maximal effect
# [14] = qHTS assay for identifying genotoxic compounds that show differential cytotoxicity against isogenic chicken DT40 cell lines with known DNA damage response pathways - Rad54/Ku70 mutant cell line (AID 743015); further: nearly all actives have a fitted effect of over 60% in size; further: potency means the concentration at half of the fitted maximal effect
# [15] = qHTS assay to identify small molecule antagonists of the androgen receptor (AR) signaling pathway using the MDA cell line - cell viability counter screen (AID 743041; further: nearly all actives have a fitted effect of over 45% in size)
# Outline: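 Viability counter screen run alongside the AR antagonist reporter: cells seeded 5 h before compound, R1881 added, 16 h incubation at 37C without CO2, fluorescent CellTiter-Fluor signal quantified.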
# [16] = qHTS assay to identify small molecule antagonists of the androgen receptor (AR) signaling pathway - cell viability counter screen (AID 743033; further: nearly all actives have a fitted effect of over 45% in size)
# [17] = molecular target: Androgen receptor (Homo sapiens) (UniProt P10275); experiment: qHTS assay to identify small molecule antagonists of the androgen receptor (AR) signaling pathway (AID 743035; active means well fitted inhibition curve with a large enough effect in the signal ratio in the repeat runs, not every such curve was filed as active; the % refers to the signal ratio)
# Outline: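 Antagonism is scored as loss of R1881-driven beta-lactamase reporter expression in HEK293 cells carrying the reporter under a UAS element, after 16 h co-treatment at 37C and a 2 h room-temperature FRET substrate read.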
# [18] = molecular target: Androgen receptor (Homo sapiens) (UniProt P10275); experiment: qHTS assay to identify small molecule agonists of the androgen receptor (AR) signaling pathway (AID 743036; active means well fitted activation curve with a large enough effect in the signal ratio in the repeat runs, with a control signal flat, not every such curve was filed as active; the % refers to the signal ratio)
# Outline: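 Screening used 2,000 AR-bla HEK293 cells per well, treated 16 h at 37C with test compounds in DMSO alongside positive and DMSO-only controls; beta-lactamase activity was then read by LiveBLAzer B/G FRET fluorescence after 2 h at room temperature.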
# [19] = molecular target: Androgen receptor (Homo sapiens) (UniProt P10275); experiment: qHTS assay to identify small molecule agonists of the androgen receptor (AR) signaling pathway using the MDA cell line (AID 743040; further: nearly all actives have a fitted effect of over 20% in size; further: potency means the concentration at half of the fitted maximal effect)
# Outline: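 Luminescence from ONE-Glo, read after 30 min at room temperature, reflects MMTV-driven luciferase in MDA-kb2 cells (AR- and GR-responsive). Treatment lasted 16 h at 37C, 0% CO2.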
# [20] = molecular target: Androgen receptor (Homo sapiens) (UniProt P10275); experiment: qHTS assay to identify small molecule antagonists of the androgen receptor (AR) signaling pathway using the MDA cell line (AID 743042; further: nearly all actives have a fitted effect of over 55% in size)
# Outline: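 MDA-kb2 cells (human breast carcinoma, stably carrying an MMTV-luciferase reporter responsive to AR and GR) were plated at 3,000 cells/well and preincubated 5 hr at 37C, then given compound plus R1881 agonist for 16 h. ONE-Glo luminescence was read.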
# Chain of Glucocorticoid receptor (Homo sapiens) (P04150 whole entry, looked up): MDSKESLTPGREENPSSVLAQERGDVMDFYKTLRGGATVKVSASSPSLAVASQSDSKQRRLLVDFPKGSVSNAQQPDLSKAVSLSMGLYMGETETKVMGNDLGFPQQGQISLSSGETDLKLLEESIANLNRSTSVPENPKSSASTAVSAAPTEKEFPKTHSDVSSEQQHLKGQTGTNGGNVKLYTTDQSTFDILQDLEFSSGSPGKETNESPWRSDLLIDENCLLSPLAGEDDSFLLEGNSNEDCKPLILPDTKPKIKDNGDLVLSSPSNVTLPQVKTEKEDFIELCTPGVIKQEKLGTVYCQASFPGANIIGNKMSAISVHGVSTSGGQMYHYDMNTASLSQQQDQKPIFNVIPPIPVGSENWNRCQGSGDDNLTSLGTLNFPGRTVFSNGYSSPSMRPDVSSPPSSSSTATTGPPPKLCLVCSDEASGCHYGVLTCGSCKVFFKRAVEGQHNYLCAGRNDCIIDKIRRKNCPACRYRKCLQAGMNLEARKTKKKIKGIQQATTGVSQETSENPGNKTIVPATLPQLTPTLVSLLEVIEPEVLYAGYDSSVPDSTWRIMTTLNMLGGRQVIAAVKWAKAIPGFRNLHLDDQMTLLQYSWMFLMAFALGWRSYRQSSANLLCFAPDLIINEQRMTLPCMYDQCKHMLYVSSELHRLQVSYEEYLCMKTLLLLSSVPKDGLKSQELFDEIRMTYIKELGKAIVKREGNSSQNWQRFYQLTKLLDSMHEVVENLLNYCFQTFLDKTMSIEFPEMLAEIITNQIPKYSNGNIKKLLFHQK
# Chain of Androgen receptor (Homo sapiens) (P10275 whole entry, looked up): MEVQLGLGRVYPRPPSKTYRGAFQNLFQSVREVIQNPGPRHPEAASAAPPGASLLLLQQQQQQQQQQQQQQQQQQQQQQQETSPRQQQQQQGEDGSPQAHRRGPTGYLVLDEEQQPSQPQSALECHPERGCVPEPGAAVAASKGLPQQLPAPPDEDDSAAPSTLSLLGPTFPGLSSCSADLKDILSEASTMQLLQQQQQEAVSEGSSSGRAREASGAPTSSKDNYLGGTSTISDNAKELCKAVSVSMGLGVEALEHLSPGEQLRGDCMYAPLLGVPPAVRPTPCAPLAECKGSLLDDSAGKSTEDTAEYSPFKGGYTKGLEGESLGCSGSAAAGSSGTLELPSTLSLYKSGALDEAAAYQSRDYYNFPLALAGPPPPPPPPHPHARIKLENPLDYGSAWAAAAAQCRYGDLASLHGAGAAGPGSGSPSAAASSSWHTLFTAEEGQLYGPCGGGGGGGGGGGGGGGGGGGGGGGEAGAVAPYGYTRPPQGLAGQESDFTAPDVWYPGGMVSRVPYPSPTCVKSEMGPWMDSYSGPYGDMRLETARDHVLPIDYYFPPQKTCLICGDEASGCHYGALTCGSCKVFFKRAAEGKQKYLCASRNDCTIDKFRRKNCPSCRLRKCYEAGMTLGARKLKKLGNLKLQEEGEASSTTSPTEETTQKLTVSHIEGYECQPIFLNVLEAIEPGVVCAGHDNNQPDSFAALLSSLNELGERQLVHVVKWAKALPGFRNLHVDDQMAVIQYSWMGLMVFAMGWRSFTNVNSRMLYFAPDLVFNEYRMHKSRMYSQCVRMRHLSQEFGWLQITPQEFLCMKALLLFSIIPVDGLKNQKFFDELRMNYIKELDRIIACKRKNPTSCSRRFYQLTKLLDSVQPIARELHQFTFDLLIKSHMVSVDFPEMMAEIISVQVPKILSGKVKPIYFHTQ
Compound,Potency [1],Potency [2],Potency [3],Potency [4],Potency [5],outcome [6],Potency [7],outcome [8],Potency [9],Potency [10],Potency [11],Potency [12],Potency [13],Potency [14],Potency [15],Potency [16],Potency [17],Potency [18],Potency [19],Potency [20]
CN[C@@H]1[C@@H](O)[C@@H](O[C@@H]2[C@@H](O)[C@H](OC3OC(CN)=CCC3N)[C@@H](N)C[C@H]2N)OC[C@]1(C)O (stereo partly specified),inactive,inactive,inactive,inactive,inactive,inactive,inactive,inactive,inactive,inactive,inactive,inactive,inactive,inactive,inactive,,,,,
O=C(Nc1ccc(/C=C/c2ccc(NC(=O)c3cc(S(=O)(=O)O)c4cccnc4c3O)cc2S(=O)(=O)O)c(S(=O)(=O)O)c1)c1cc(S(=O)(=O)O)c2cccnc2c1O,inactive,inactive,inactive,inactive,inactive,inactive,inactive,inactive,inactive,inactive,inactive,inactive,,29.8 µM (active),inactive,,,,,
CC(=O)c1ccc2c(c1)N(CCCN1CCN(CCO)CC1)c1ccccc1S2,inactive,inactive,inactive,inactive,inactive,inactive,inactive,inactive,inactive,inactive,inactive,13.3 µM (active),26.6 µM (active),21.1 µM (active),inactive,,,,,
FCOC(C(F)(F)F)C(F)(F)F,inactive,inactive,inactive,inactive,inactive,inactive,inactive,inactive,inactive,inactive,inactive,inactive,inactive,inactive,inactive,,,,,
C#CCOc1ccc2c(C)cc(=O)oc2c1,inactive,inactive,inactive,inactive,inactive,inactive,inactive,inactive,inactive,inactive,inactive,inactive,,,inactive,inactive,,,,
NC(=O)OCC(O)COc1ccc(Cl)cc1 (stereo unspecified),inactive,inactive,inactive,inactive,inactive,inactive,inactive,inactive,inactive,inactive,inactive,inactive,inactive,inactive,inactive,,,,,
O=[n+]1ccn([O-])c2ccccc21,inactive,inactive,inactive,inactive,inactive,inactive,inactive,inactive,inactive,inactive,inactive,inactive,,inactive,inactive,inactive,,,,
O=C(O)C1=C(CSc2nnnn2CS(=O)(=O)O)CS[C@@H]2[C@H](NC(=O)[C@H](O)c3ccccc3)C(=O)N12,inactive,inactive,inactive,inactive,inactive,inactive,inactive,inactive,inactive,inactive,inactive,inactive,,inactive,inactive,,inactive,inactive,26.6 µM (active),inactive
C=CCCCCCCCCC(=O)OC,inactive,inactive,inactive,inactive,inactive,inactive,inactive,inactive,inactive,inactive,inactive,inactive,inactive,,inactive,inactive,,,,
Cc1ncc(COP(=O)(O)O)c(CN)c1O,inactive,inactive,inactive,inactive,inactive,inactive,inactive,inactive,inactive,inactive,inactive,inactive,,inactive,,inactive,,,,
c1ccc2c(CCC3CCNCC3)c[nH]c2c1,inactive,inactive,inactive,inactive,inactive,inactive,inactive,inactive,inactive,inactive,inactive,13.3 µM (active),29.8 µM (active),26.6 µM (active),inactive,,,,,
O=C1CCC(=O)N1CO,inactive,inactive,inactive,inactive,inactive,inactive,inactive,inactive,inactive,inactive,inactive,inactive,,inactive,inactive,,,,,
COc1ccc(CCNCC(O)COc2cccc(C)c2)cc1OC (stereo unspecified),inactive,inactive,inactive,inactive,inactive,inactive,inactive,inactive,inactive,inactive,inactive,26.6 µM (active),,,inactive,inactive,,inactive,inactive,inactive
CO[C@H]1C[C@H](O[C@@H]2/C(C)=C/C[C@@H]3C[C@@H](C[C@]4(CC[C@H](C)[C@@H](C5CCCCC5)O4)O3)OC(=O)[C@@H]3C=C(C)/C(=N/O)[C@H]4OC/C(=C\C=C\[C@@H]2C)[C@]43O)O[C@@H](C)[C@@H]1O,inactive,inactive,inactive,inactive,inactive,inactive,inactive,inactive,inactive,inactive,inactive,inactive,,inactive,inactive,inactive,,,,
